This excerpt belongs to a sample that is enriched for hits.
mcGAS RapidFire = inhibitors of mouse cGAS | Q8C6L5 | recombinant mouse cGAS, cGAMP by RapidFire MS | inhibition, % at 12.5 µM | hit rate 0.18% among 130,000;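 active = inhibition of cGAS enzyme activity at or above 60%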;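 also: enzyme stimulated by 45 bp dsDNA with ATP and GTP substrates; cGAMP share of summed cGAMP plus half ATP and half GTP signals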
Target sequence (Q8C6L5 whole entry, looked up): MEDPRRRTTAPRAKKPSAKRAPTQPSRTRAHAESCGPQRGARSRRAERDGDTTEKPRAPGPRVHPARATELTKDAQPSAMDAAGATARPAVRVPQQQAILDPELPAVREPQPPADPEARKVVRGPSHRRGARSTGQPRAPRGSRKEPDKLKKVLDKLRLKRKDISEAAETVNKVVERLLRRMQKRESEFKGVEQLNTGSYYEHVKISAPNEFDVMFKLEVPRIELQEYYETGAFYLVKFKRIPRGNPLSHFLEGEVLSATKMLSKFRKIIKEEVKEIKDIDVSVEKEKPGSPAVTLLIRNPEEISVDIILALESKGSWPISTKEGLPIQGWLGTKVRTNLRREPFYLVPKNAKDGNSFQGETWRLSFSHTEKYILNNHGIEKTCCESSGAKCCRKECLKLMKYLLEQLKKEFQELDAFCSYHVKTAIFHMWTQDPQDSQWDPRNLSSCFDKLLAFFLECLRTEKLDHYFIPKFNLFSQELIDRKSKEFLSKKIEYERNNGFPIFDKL
A number is an active result; – = inactive; ! = a repeat was not active.

SMILES	mcGAS RapidFire
CC(C)C(NC(=O)c1ccc2cn[nH]c2c1)c1cccs1 (stereo not given)	–
O=C(CCN1C(=O)NC2(CCCCC2)C1=O)Nc1nc(-c2cccs2)cs1	–
COc1cc(Cl)c(C)cc1NC(=O)C(C#N)C(=O)CCc1cnn(C)c1 (stereo not given)	–
O=C1NC(C(=O)NCc2cc3cc(F)ccc3s2)CS1 (stereo not given)	–
Cc1cc(Cl)ccc1N=Cc1nc(-c2ccccc2Br)oc1O	–
CN(C)CCNC(=O)c1cnc(N2CCN(CCc3ccccc3)C2=O)o1	–
COc1ccc2[nH]c(=O)c(CN3CCCOC(Cn4cccn4)C3)cc2c1 (stereo not given)	–
CCOc1ccc(OCCCCOc2ccc(F)cc2)cc1	–
CCOC(=O)C1(C/C=C/c2ccccc2)CCCN(C(=O)Cc2nonc2C)C1 (stereo not given)	–
CCN(CC)C(=O)C(NC(=O)c1ccccc1NC(=O)C(C)(C)C)C(C)C (stereo not given)	–
O=C(Cc1ccc(C(F)(F)F)cc1)Nc1ncccc1O	–
N#Cc1c(N)nc2c(c1N)C(Sc1ccccc1)c1ccc(O)cc1O2 (stereo not given)	86.7
COc1ccccc1NS(=O)(=O)c1cc(F)ccc1F	–
NS(=O)(=O)c1cc2c(cc1Cl)NCNS2(=O)=O	–
CCCC1C(C#N)C(=N)SC(=N)C1C#N (stereo not given)	–
CCCCCCCCCCCC[N+](C)(C)CCOc1ccccc1	–
Cc1ccccc1CN1C(=O)C(C)Sc2ccccc21 (stereo not given)	–
O=C1CCC(C(=O)N2CCN(c3ccccc3)CC2)CN1CCCN1CCOCC1 (stereo not given)	–
CCc1nc(NC2CCCCC2)c(C#N)c2c1CCCC2	–
CCOC(=O)C1=C(C)NC(=O)C(C#N)C1c1ccc([N+](=O)[O-])cc1 (stereo not given)	–
COc1cccc(-c2ccc3c(c2)N(Cc2ccc(F)cc2)C(=O)C(C)S3)c1 (stereo not given)	–
O=C(CSc1ccc2c(c1)OCCO2)NCc1ccc(N2CCCC2)nc1	–
Cn1c(N)c(C(=O)CSc2nnc3c(n2)[nH]c2ccccc23)c(=O)n(C)c1=O	–
NC(c1ccc(F)cc1)c1cccc(C(F)(F)F)c1 (stereo not given)	–
COc1cccc(-c2nc(-c3c[nH]c4ccccc34)cs2)c1OC	–
SMILES	mcGAS RapidFire
O=C(O)C1Sc2[nH]c(=O)sc2C2c3cc(Cl)cc(Cl)c3OC(=O)C12 (stereo not given)	–
O=c1[nH]n2c(=O)c3ccccc3nc2c2ccccc12	90.3
c1ccc2c(c1)OCC(c1nn3c(CN4CCOCC4)nnc3s1)O2 (stereo not given)	–
CCCN1CCCC1C(=O)N1CCCN(Cc2nccn2C)CC1 (stereo not given)	94
CNC(=O)NC(=O)COC(=O)CC12CC3CC(CC(C3)C1)C2	–
NC(Cc1ccc(C(F)(F)F)cc1)c1csc(Nc2cnccn2)n1 (stereo not given)	–
COC(=O)c1ccc(Cn2cnc3c(cnn3C3CCS(=O)(=O)C3)c2=O)cc1 (stereo not given)	–
CCCCc1nc(CN2CCCN(Cc3nccn3C)CC2)no1	–
Cc1nnc(NC(=O)c2ccc(S(=O)(=O)Nc3cccc(C(F)(F)F)c3)o2)s1	76
O=C(Cn1cnnn1)Nc1nc(-c2cccc3ccccc23)cs1	–
O=C(Nc1nncs1)c1cnn(Cc2ccccc2Cl)c1	–
COc1ccc2nc(-n3cncn3)cc(C)c2c1	–
O=C(O)C12CCCC(Br)(CCC1)C2	–
O=C(CCn1cnc2ccccc2c1=O)Nc1cccc(S(=O)(=O)N2CCCCC2)c1	–
CCCOc1ccccc1N1CCn2c1nc1c2c(=O)n(CCC)c(=O)n1C	–
CC(C)Cc1cc(-c2nn3c(-c4cnccn4)nnc3s2)n[nH]1	88
Cc1cc(C)n2nc(C)c(C(=O)N(C)c3cc(F)ccc3F)c2n1	–
N#Cc1cc(I)c(O)c([N+](=O)[O-])c1	95
COc1ccccc1OC(C)(C)C(=O)N1CCN(C)C(C(=O)O)C1 (stereo not given)	82!
CC(C)C(NC(=O)c1ccc(=O)n(C)n1)c1ccc(C(C)(C)C)cc1 (stereo not given)	–
CSCCNC(=O)CC1C(=O)NCCN1Cc1ccc(F)cc1Cl (stereo not given)	–
COc1cccc(CC2(CO)CCN(C(=O)c3cnn4ccccc34)CC2)c1	–
Cc1ccccc1CN1C(=O)C(C)Sc2ccc(-c3ccco3)cc21 (stereo not given)	–
N#CCSc1nc(N)c(C#N)c(-c2ccc(O)cc2)c1C#N	–
Ic1ccccc1C=NNc1nncc2ccccc12	–
SMILES	mcGAS RapidFire
O=C(c1cccs1)N1CCCC(OCc2cccc([N+](=O)[O-])c2)C1 (stereo not given)	–
Cc1ccc(C=Cc2sc3ccccc3[n+]2CCCS(=O)(=O)O)cc1	86
Cc1ccc(S(=O)(=O)C(C)c2ncc(C(C)(C)C)o2)cc1C (stereo not given)	–
Cc1ccsc1CN(Cc1ccc(Sc2nncn2C)o1)C1CCCC1	–
NC(Cc1ccc(F)cc1)c1csc(Nc2ccc(C(F)(F)F)cn2)n1 (stereo not given)	67.1
CSc1nc(C(=O)N2CCN3C(=O)CN(C)C(=O)C3C2)cs1 (stereo not given)	–
O=c1c2ccccc2nc2c3ccccc3c(NCc3ccccn3)nn12	–
O=C(Nc1cnn(C23CC4CC(CC(C4)C2)C3)c1)c1cc(-c2ccccc2)on1	–
CC(C)c1cc(-c2nnc3sc(-c4cccnc4)nn23)n[nH]1	–
Nc1nc(N=Cc2ccc(F)cc2)n[nH]1	–
Cc1cc(C)c2c(CC(=O)NCc3cccnc3-n3ccnc3)coc2c1C	–
CCSc1nnc2c(=O)[nH]c(=O)[nH]c2n1	83.8
COc1cc(/C=C/C(=O)N2CCCC2C(C)C)ccc1OCC(N)=O (stereo not given)	–
CCOC(=O)CC1(N(C)C(=O)c2cc(C)[nH]n2)CCCCC1	–
CC(Nc1ccc(Cl)cc1Cl)C(=O)O (stereo not given)	–
CC1Sc2ccccc2N(Cc2ccccc2Cl)C1=O (stereo not given)	69
COc1ccc(NC(C)=O)cc1NC(=O)Cc1coc2c(C)c(C)ccc12	–
O=c1c(O[C@@H]2O[C@H](CO)[C@@H](O)[C@H](O)[C@H]2O)c(-c2ccc(O)c(O)c2)oc2cc(O)cc(O)c12	–
O=C1C=C(O)c2ccccc2C1=O	–
CCCCCCCCCCCCCCCC[N+](C)(C)C	98.1!
COc1cc(NC(=O)CN2C[C@@H](C)O[C@@H](C)C2)ccc1NC(=O)CC(C)C	–
O=C(COc1ccc(Cl)c2ccccc12)Nc1ncccc1O	95
CC(=O)NCCNS(=O)(=O)NCc1ccccc1	–
NC(Cc1ccc(C(F)(F)F)cc1)c1csc(Nc2ccccn2)n1 (stereo not given)	–
COc1ccc(S(=O)C(C)c2ncc(C(C)(C)C)o2)cc1OC (stereo not given)	68
Oc1ccc(C2=Nn3c(nnc3-c3ccc(Br)cc3)SC2)cc1O	–

Screening data deposited in PubChem BioAssay by Fisher Drug Discovery Resource Center.
